12-LOX inh: blocks human arachidonate 12S-lipoxygenase | 580,000 tested, 1.1% active | Potency, µM (top dose mostly 108 µM), hits mostly inhibitors | purified 12hLO, xylenol orange hydroperoxide absorbance | P18054
Target sequence (P18054 whole entry, looked up): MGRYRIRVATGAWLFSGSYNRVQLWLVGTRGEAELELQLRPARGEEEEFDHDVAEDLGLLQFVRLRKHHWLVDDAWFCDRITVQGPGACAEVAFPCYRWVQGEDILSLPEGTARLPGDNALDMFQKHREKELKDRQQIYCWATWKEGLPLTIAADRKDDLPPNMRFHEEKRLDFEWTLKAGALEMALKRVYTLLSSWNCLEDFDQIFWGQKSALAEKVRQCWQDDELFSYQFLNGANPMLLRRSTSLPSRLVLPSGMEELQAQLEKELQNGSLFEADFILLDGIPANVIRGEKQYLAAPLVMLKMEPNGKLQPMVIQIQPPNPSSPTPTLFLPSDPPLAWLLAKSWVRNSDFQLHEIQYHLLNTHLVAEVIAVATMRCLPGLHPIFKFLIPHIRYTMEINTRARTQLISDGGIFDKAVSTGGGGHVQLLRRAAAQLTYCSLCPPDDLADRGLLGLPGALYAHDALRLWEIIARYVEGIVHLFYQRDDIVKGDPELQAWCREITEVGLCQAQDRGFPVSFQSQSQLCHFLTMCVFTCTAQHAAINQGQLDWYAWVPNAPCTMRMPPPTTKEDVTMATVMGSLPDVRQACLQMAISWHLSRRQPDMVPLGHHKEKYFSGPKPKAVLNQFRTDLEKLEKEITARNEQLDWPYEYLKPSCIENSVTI
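Purified human 12hLO at 150 nM in 25 mM Hepes, 0.01% Triton X-100, pH 7.0, preincubated 15 min at room temperature with compound. Reaction started with 40 uM arachidonic acid, 30 min at room temperature. Hydroperoxide measured by Fe-xylenol orange, 573/405 nm absorbance ratio.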
VDR inhibitor: inhibitors of human vitamin D receptor | VDR-SRC2-3 peptide fluorescence polarization, 2 h | Potency, µM, hits mostly inhibitors | 400,000 tested, 0.93% active
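Fluorescence polarization assay measuring small-molecule disruption of VDR binding to the coregulator peptide SRC2-3. Compounds were pin-transferred (23 nl) into the reagent mix and incubated 2 h at room temperature before reading.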
PLK1 PBD inh: PLK1 (human) polo-box domain binding inhibition. P53350. Plk1 PBD binding of FITC phosphopeptide, fluorescence polarization. Potency, µM, most hits filed as inhibitors. 360,000 tested, 2.8% active; also: series mostly up to about 57 µM; nearly all actives have a fitted effect of over 65% in size
Sfp PPTase inh: inhibitors of Bacillus subtilis Sfp phosphopantetheinyl transferase | Biochemical Sfp PPTase activity, qHTS | Potency, µM, hits mostly inhibitors | 310,000 tested, 3.5% active;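 also: the enzyme is Sfp with the accession as filed and its product quenches rhodamine fluorescence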
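Reaction rates are the 30-min fluorescence difference (ex 525, em 598 nm) in wells containing 15 nM Sfp, 5 uM rhodamine-CoA and 12.5 uM BHQ-2-YbbR at pH 7.6 with 10 mM MgCl2.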
A number is an active result; i = inactive; ? = inconclusive; nt = no result given; ! = a repeat was not active. This is a sample that favours compounds with a hit; in the whole collection about 4.2% have one here. Calls follow the shape of the dose curve; as a rule, active = well fitted curve in the direction sought with a large enough effect; inconclusive = small, poorly fitted or top-dose-only effect, or another doubt; inactive = no such curve, though single readings can be large; an effect the other way counts as inactive or inconclusive.

SMILES | 12-LOX inh | VDR inhibitor | PLK1 PBD inh | Sfp PPTase inh
COC(=O)c1ccc2nc(-c3cccc(Cl)c3)c(Cc3cccc(Cl)c3)n2c1 | ? | nt | i | nt
O=C1CC(=C(c2ccccc2)c2ccccc2)C(=O)N1CCCCN1CCN(c2ccccc2)CC1 | 39.8µM | i | i | ?
CCCn1cc(S(=O)(=O)c2ccc(OC)cc2)c(=O)c2cc(OCC)ccc21 | i | i | i | i
Fc1cccc(-c2nc(COc3ccc(Br)cc3F)co2)c1 | 32µM | nt | nt | nt
O=C(O)[C@H]1CCCN1 | i | i | nt | 44.7µM!
Cc1ccccc1CC(=O)N1CCC2(CC1)N(c1ccccc1)C(=O)CS2(=O)=O | i | nt | nt | nt
CCN(CC)S(=O)(=O)c1cccc(C(=O)NCC2CCCCC2)c1 | i | ? | 24µM | i
O=C(Nc1ccc(NC(=O)C2CC2)cc1)c1cccs1 | i | i | i | i
CCOC(=O)C1CCN(C(=O)COc2ccc(Cl)cc2C)CC1 | i | i | i | i
O=c1cc(CSc2nnc(C3CC3)n2Cc2ccccc2)nc2sccn12 | i | i | i | i
COc1ccc(/C=N/Nc2nc(=O)[nH]nc2C)cc1OC | i | i | i | i
c1ccc(Oc2nc3ccccc3n3cccc23)cc1 | i | i | i | i
CC(=O)NCCCC(=O)NN1C(=S)N(Cc2ccccc2)C(=O)C1CC(=O)Nc1cccc(C)c1 (centres undefined) | i | i | i | i
O=C(NC(=S)NCc1ccc(F)cc1)c1ccccc1 | 15.8µM | i | i | ?
Cc1nn(-c2cccc(C(F)(F)F)c2)c(Cl)c1/C=N/Nc1cccc(C(=O)O)c1 | ? | ? | 24µM | i
CSc1nn(CCc2ccncc2)c(=S)s1 | i | i | i | 50µM
COCC(=O)Nc1ccc(OC)c(Cl)c1 | i | i | i | i
OC[C@@H]1CNC[C@H]1C1CCN(Cc2cccc(Cl)c2F)CC1 | i | nt | nt | nt
COC(=O)C(NC(=O)c1ccccc1)=C(C)C | i | i | 3.4µM | i
Cc1ccc(N2NC(=O)/C(=C/c3ccc(-c4ccc(Cl)c(C(=O)O)c4)o3)C2=O)cc1C | ? | i | ? | i
C/C(=N/Nc1nc(-c2ccc(Cl)cc2)cs1)c1cccs1 | ? | i | i | 40µM
CC(O)[C@H]1CN=C(N)N1CC1CCCCC1 (some centres undefined) | ? | ? | 27µM | nt
Cc1ccc(S(=O)(=O)NCC(=O)N2CCC(C)CC2)cc1 | ? | i | 30µM | i
COC(=O)Cc1c(C)nc2nc(-c3ccco3)[nH]n2c1=O | i | i | i | 56µM
S=C(NCCc1ccccc1)N/N=C/C1CCCCC1 | nt | nt | nt | i
SMILES | 12-LOX inh | VDR inhibitor | PLK1 PBD inh | Sfp PPTase inh
CSCCC(NC(=O)OCc1ccccc1)C(=O)O (centres undefined) | i | i | i | i
O=C1CCCC(=NCc2ccco2)C1 | i | i | i | i
O=C1CCC(C(=O)NCc2cccnc2)N1 (centres undefined) | i | i | 29.9µM | i
O=C(Cc1nc2ccccc2[nH]1)N/N=C/c1ccccc1 | i | ? | 26.7µM | i
COC(=O)c1ccc(-c2ccc(/C=N/NC(=O)CC3(C)OCCCO3)o2)cc1 | i | i | i | 50µM
O=C(OCC(=O)c1ccc(Cl)cc1Cl)c1ccc2c(c1)C(=O)N(c1cccc3ncccc13)C2=O | ? | i | i | ?
Cc1ccc(-n2c(O)c(C=Nc3ccccc3-c3n[nH]c(=S)[nH]c3=O)c3ccccc3c2=O)cc1C | ? | i | 30µM | i
CN(c1ccccc1)c1nc(N2CCCC2)nc(-n2ccnc2)n1 | i | i | i | i
Oc1ccc(Nc2ccc3ccccc3c2)cc1 | 45µM | ? | ? | nt
CC(=O)NC1(C)CCN(Cc2ccccc2-c2ccc3ccccc3c2)C1 (centres undefined) | 32µM | nt | nt | nt
NC(=S)NNc1ccc(Cl)c(Cl)c1 | 15.8µM | ? | ? | 3.16µM
O=C1C(Br)=C(c2ccccc2)C(c2ccccc2)=C1c1ccccc1 | nt | ? | 2.67µM | nt
O=S(=O)(c1ccccc1)N1N=C(c2ccc(O)cc2)CC1c1ccco1 (centres undefined) | ? | i | i | ?
COCc1cc(=O)[nH]c(/N=C(\N)Nc2ccc(C)cc2C)n1 | i | i | i | i
CC(C)Cn1c(=O)c2c(nc3n2CC(C)CN3Cc2ccccc2)n(C)c1=O (centres undefined) | i | i | i | i
O=C(NCC(c1cccs1)N1CCOCC1)c1cc2ccccc2oc1=O (centres undefined) | 17.8µM! | i | i | nt
COc1ccc(/C=C2\CC/C(=C\c3ccc(OC)c(OC)c3)C2=O)cc1OC | i | ? | i | i
COc1ccc(NC(=O)CSc2nnc(-c3ccco3)n2C)cc1 | i | i | i | i
CCOc1ccc(NC(=O)CCS(=O)(=O)c2ccc(Br)s2)cc1 | ? | i | nt | nt
COc1ccc(C2C(C(=O)O)CCC(=O)N2c2ccc(C)cc2)cc1OC (centres undefined) | i | i | i | i

Screening data: PubChem, National Center for Advancing Translational Sciences (NCATS)
